Our source for the composite z-score, composite Z-score and z-score values is PubChem BioAssay.

One assay concerns the target Albumin (Bos taurus) (UniProt P02769). Nature of the assay: bovine serum albumin binders on microarray, profiling panel, artefact control for SMM control protein annotation, biochemical, small-molecule microarray, Alexa647 label, 635/667 nm fluorescence (AID 1118).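 Also: score merges 667 nm emission intensity and signal-to-noise per printed compound spot.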 As to conditions: BSA-A647 binding, fluorescence 635 nm, higher = more signal.
The nature of assay [1]: small-molecule microarray binders of probe aXIP, primary screen, biochemical, NeuroSMM set, 635/667 nm fluorescence (AID 1119).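 Also: probe is the protein aXip251-270 applied at 1 µg/mL to compound-printed slides; binding of probe to printed compounds measured as 667 nm fluorescence plus signal to noise.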 The conditions noted are these: higher = more signal, called active from +8 up or from −8 down.
Assay [2] in a line: small-molecule binders of probe aNOTCH3, primary screen, biochemical, small-molecule microarray, 635/667 nm fluorescence (AID 1120).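 Also: probe is a biotin-tagged antibody raised against NOTCH3 rather than NOTCH3 protein; score merges spot fluorescence near 667 nm with spot signal to noise.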 The conditions noted are these: higher = more signal.
Assay [3] can be described thus: small-molecule binders of probe aNOTCH2, primary screen, biochemical, small-molecule microarray, 635/667 nm fluorescence (AID 1121).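 Also: score merges feature fluorescence read at 667 nm with its signal to noise.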 As to conditions: higher = more signal.
For assay [4], the target named is Carbonic anhydrase 2 (Homo sapiens) (UniProt P00918). In words: CAII small-molecule binders, profiling panel, biochemical, small-molecule microarray, Alexa647-labelled CAII (AID 1122). As to conditions: CAII-A647 binding fluorescence, higher = more signal.
Assay [5] is described as follows: COS7 lysate on small-molecule microarray, probe aHis, 635 nm (AID 1123).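 Also: z-score combines 667nm fluorescence intensity with signal-to-noise per printed compound spot.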 The conditions noted are these: COS7 cell lysate, fluorescence, higher = more signal.
A short description of assay [6]: compound binding in COS7 lysate, probe aLAP1, primary screen, cell lysate, small-molecule microarray (AID 1124).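 Also: lysate comes from COS7 cells expressing LAP1 and is applied at 0.3 µg/mL; score merges spot fluorescence near 667 nm with signal-to-noise over triplicate slides.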 As to conditions: probe aLAP1, fluorescence, higher = more signal.
The next assay has as its system Sam68 (KHDRBS1). In words: Sam68 small-molecule binders, primary screen, biochemical, small-molecule microarray, 635 nm fluorescence (AID 1125).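 Also: score merges 667 nm channel intensity with signal to noise over triplicate slides.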 The conditions noted are these: small-molecule microarray binding, higher = more signal.
Assay [7] concerns Chordin-like protein 2 (CHRDL2). In words: CHRDL2 small-molecule binders, primary screen, biochemical, small-molecule microarray, 635 nm fluorescence (AID 1126).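 Also: printed compound slides probed with Chrdl2 protein at 4 µg/mL for 1 h at 4 C; score merges 667 nm emission intensity with signal to noise over three replicate slides.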 As to conditions: small-molecule microarray binding, fluorescence 635 nm; higher = more signal.
For assay [8], the target named is Concanavalin-A (Canavalia ensiformis) (UniProt P02866). In words: ConA small-molecule binders, primary screen, artefact control for SMM control protein annotation, biochemical, small-molecule microarray, Alexa647 label, 635 nm (AID 1127).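 Also: z combines 667 nm emission intensity with signal-to-noise across three replicate slides.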 As to conditions: ConA-A647 binding fluorescence, higher = more signal.
Chain of Concanavalin-A (Canavalia ensiformis) (P02866 whole entry, looked up): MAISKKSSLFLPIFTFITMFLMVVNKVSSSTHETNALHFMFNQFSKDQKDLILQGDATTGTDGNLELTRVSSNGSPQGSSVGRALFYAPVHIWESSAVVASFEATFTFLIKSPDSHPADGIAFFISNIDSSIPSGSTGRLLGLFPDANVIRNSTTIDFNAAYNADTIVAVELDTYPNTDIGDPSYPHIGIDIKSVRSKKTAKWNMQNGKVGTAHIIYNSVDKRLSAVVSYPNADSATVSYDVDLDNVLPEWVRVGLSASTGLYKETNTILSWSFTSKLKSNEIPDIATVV
Assay [9] is described as follows: anti-His antibody binders, primary screen, artefact control for SMM control protein annotation, biochemical, small-molecule microarray, 635 nm fluorescence (AID 1128).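 Also: score merges feature fluorescence with signal-to-noise for each printed compound spot.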 As to conditions: anti-His Alexa647 antibody binding, higher = more signal.
Assay [10] concerns Human papillomavirus type 1a E7 protein (residues 1-88). In words: HPV1a E7 small-molecule binders, primary screen, biochemical, small-molecule microarray, residues 1-88, 635 nm (AID 1129). The conditions noted are these: small-molecule microarray binding, fluorescence 635 nm; higher = more signal.
In assay [11] the target is Focal adhesion kinase 1 (Homo sapiens) (UniProt Q05397). In words: small-molecule microarray binders of FAK, primary screen, biochemical, 635/667 nm fluorescence, BSA, DTT (AID 1130).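 Also: composite of spot emission at 667 nm and signal to noise over triplicate slides.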 As to conditions: PTK2 binding, 635 nm fluorescence, higher = more signal.
Chain of Focal adhesion kinase 1 (Homo sapiens) (Q05397 whole entry, looked up): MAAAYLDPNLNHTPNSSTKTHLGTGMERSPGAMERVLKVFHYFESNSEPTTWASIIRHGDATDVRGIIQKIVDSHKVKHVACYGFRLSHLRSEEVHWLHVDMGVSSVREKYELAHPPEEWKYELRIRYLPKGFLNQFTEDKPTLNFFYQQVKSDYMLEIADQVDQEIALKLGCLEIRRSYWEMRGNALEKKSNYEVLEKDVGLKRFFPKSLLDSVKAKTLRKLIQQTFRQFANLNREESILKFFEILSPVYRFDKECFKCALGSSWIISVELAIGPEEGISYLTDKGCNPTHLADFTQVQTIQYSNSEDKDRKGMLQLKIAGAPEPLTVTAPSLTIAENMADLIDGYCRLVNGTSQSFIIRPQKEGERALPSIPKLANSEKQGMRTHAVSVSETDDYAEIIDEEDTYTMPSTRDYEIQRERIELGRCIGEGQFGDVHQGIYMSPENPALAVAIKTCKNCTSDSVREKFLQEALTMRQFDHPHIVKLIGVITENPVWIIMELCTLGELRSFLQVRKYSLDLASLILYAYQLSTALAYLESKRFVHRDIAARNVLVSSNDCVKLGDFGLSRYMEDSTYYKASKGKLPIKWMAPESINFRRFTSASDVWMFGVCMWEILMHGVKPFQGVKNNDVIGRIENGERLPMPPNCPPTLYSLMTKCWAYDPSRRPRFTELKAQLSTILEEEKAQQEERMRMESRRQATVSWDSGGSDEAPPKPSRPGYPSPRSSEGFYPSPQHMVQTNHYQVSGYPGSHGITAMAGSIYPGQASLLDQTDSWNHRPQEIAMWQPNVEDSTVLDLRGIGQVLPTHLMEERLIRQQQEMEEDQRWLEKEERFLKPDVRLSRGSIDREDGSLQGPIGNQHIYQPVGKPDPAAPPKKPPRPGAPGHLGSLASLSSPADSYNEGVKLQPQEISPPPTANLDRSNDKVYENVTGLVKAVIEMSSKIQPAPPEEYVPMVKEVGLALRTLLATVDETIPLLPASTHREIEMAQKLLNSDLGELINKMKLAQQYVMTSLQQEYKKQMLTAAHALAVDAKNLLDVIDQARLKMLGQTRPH
Assay [12] concerns Fibrinogen (Alexa647-labelled). In words: fibrinogen binders on compound microarrays, profiling panel, artefact control for SMM control-protein annotation, biochemical, small-molecule microarray, 635/667 nm fluorescence (AID 1131).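 Also: z-score merges 667 nm fluorescence with per-spot signal-to-noise over triplicate slides.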 The conditions noted are these: fibrinogen-A647 binding fluorescence, higher = more signal.
Assay [13] concerns the target Follistatin (Homo sapiens) (UniProt P19883). Nature of the assay: follistatin binders on small-molecule microarrays, primary screen, biochemical, small-molecule microarray, 635/667 nm fluorescence (AID 1132). The conditions noted are these: FST binding, 635 nm fluorescence, higher = more signal.
Assay [14] addresses Fibroblast growth factor 2 (Homo sapiens) (UniProt P09038). Nature of the assay: FGF2 binders on small-molecule microarrays, primary screen, biochemical, small-molecule microarray, 635/667 nm fluorescence (AID 1133). The conditions noted are these: small-molecule microarray binding, FGF2, fluorescence 635/667; higher = more signal.
The nature of assay [15]: mitochondrial membrane potential change in A549 cells, profiling panel, cell-based, JC-1 fluorescence, basal, 24 h, 100 nL (AID 1138).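 Also: A549 lung adenocarcinoma cells under basal conditions with no added stimulus; test concentration not given here.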 The conditions noted are these: higher = more signal.
A further assay concerns Lefty1. Nature of the assay: Lefty1 binders on small-molecule microarrays, primary screen, biochemical, small-molecule microarray, 635/667 nm fluorescence (AID 1139). The conditions noted are these: small-molecule microarray binding, fluorescence 635/667; higher = more signal.
Assay [16] has as its system wheat germ agglutinin (Triticum aestivum), Alexa647-labelled. In words: wheat germ agglutinin binders on compound microarrays, profiling panel, artefact control for SMM control-protein annotation, biochemical, small-molecule microarray, 635/667 nm fluorescence (AID 1140).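 Also: score merges 667 nm feature emission with signal to noise over triplicate slides.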 The conditions noted are these: WGA-A647 binding, 635 nm fluorescence, higher = more signal.
In assay [17] the target is Luciferin 4-monooxygenase (Photinus pyralis) (UniProt P08659). Nature of the assay: firefly luciferase enzyme inhibitors, primary screen, biochemical, luminescence, purified enzyme, 2006 set (AID 1141).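 Also: cell-free assay with purified firefly luciferase at 100 ng per well in PBS; test concentration not given here.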 The conditions noted are these: SteadyGlo luminescence, 30 min, higher = more signal, called active from +8 up or from −8 down.
Chain of Luciferin 4-monooxygenase (Photinus pyralis) (P08659 whole entry, looked up): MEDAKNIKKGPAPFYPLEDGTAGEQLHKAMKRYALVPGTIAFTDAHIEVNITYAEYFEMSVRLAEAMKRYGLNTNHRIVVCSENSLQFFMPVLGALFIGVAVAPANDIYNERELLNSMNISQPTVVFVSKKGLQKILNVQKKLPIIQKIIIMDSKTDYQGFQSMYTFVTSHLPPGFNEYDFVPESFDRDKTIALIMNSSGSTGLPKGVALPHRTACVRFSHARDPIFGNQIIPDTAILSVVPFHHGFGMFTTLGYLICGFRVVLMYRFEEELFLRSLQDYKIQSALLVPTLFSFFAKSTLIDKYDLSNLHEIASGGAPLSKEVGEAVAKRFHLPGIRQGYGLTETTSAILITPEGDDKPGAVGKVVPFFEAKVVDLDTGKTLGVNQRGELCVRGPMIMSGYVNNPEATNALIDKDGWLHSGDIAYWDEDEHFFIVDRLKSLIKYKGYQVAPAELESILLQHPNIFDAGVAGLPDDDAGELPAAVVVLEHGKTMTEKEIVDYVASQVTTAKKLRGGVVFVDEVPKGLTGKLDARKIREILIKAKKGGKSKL

The structures appear in SMILES notation. Calls of active or inactive are those of the source.

Chain of Albumin (Bos taurus) (P02769 whole entry, looked up): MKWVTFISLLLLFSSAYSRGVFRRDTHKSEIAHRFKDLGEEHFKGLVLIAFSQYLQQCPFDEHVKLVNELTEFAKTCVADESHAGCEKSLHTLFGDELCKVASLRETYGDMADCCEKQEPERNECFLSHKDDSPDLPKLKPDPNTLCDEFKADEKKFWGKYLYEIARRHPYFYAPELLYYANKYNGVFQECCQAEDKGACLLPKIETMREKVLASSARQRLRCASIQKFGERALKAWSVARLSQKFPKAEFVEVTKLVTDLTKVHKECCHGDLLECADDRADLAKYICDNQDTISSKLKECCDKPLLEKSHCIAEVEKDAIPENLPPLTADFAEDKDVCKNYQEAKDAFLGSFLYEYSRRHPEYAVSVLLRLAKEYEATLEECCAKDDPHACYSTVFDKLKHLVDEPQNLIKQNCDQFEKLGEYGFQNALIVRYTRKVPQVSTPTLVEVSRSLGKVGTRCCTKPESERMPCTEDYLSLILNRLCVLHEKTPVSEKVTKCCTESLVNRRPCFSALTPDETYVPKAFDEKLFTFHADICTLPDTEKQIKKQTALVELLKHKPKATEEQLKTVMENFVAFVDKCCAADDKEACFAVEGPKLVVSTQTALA
Chain of Follistatin (Homo sapiens) (P19883 whole entry, looked up): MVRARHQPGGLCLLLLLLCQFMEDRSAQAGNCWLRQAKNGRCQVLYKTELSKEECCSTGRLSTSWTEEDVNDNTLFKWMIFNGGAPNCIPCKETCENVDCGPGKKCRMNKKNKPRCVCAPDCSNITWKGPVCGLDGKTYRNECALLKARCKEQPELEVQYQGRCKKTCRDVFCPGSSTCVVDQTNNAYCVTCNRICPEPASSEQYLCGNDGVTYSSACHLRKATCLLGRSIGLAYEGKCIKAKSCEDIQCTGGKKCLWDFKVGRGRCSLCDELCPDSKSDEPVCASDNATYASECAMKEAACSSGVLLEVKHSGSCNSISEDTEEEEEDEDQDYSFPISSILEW
Chain of Fibroblast growth factor 2 (Homo sapiens) (P09038 whole entry, looked up): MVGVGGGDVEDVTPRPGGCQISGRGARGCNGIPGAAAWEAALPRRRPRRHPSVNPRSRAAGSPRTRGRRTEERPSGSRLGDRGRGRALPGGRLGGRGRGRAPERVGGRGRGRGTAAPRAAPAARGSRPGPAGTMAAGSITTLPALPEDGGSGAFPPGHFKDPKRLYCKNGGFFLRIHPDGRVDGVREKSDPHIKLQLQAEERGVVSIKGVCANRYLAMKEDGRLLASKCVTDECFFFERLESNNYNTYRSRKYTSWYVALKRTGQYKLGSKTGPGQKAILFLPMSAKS

As to `CCN1C(=O)[C@H]2[C@H]3[C@H](O)[C@H](O)CC(=NOC(C)CN4CCCCc5nc(C)c(C)cc54)[C@@H]3CC[C@H]2C1=O` (stereo not given in full), the composite z-score with Albumin (Bos taurus) is -0.428; in assay [2] it was -0.0511; in assay [3], -0.0539; in assay [4], -0.144; in assay [5], -0.144; in assay [6], 0.0096. The composite z-score is 0.238 with Sam68 (KHDRBS1); 1.22 in [7]; -0.0891 in assay [8]; 2.1 in assay [9]; 0.0084 in assay [10]; 0.167 in assay [11]. Besides, the composite z-score in [12] is -0.323; in assay [13], 0.861; in assay [14] it was 0.541; in the assay with Lefty1 it was 0.672; in assay [16] it was 0.0283. The composite Z-score in assay [1] is -0.467 (inactive). Moreover, the z-score in assay [15] was 0.0743; in [17], 0.161 (inactive).
On to `C#CCCCON=C1C[C@@H](O)[C@@H](O)[C@@H]2[C@@H]3C(=O)N(c4cccc(Oc5ccccc5)c4)C(=O)[C@@H]3CC[C@@H]12`, for which the composite z-score with Albumin (Bos taurus) was 0.487; in assay [2], -0.0311; in [3], -0.244; in assay [4], 0.256; in assay [5], 1.77; in [6], -0.164. Further, the composite z-score is 1.32 in the assay with Sam68 (KHDRBS1); -0.0255 in assay [7]; 0.884 in assay [8]; -0.0428 in [9]; 1 in assay [10]; 0.181 in assay [11]. Moreover, the composite z-score in [12] was determined as 0.945; in assay [13], 0.304; in assay [14], 0.224; in the assay with Lefty1, 0.481; in [16], 0.632. For the same compound, the composite Z-score in [1] was 0.154 (inactive). Further, the z-score in assay [15] was -0.786; in [17] it was 1.02 (inactive).
Regarding `COC(=O)[C@H](C)NC(=O)[C@@H](C)CO`, the composite z-score with Albumin (Bos taurus) is 0.802; in assay [2], -0.105; in [3], -0.103; in assay [4], 0.516; in assay [5], 1.15; in assay [6], 0.531. For the same compound, the composite z-score was 1.03 in the assay on Sam68 (KHDRBS1); 0.0899 in assay [7]; 0.907 in [8]; 0.548 in assay [9]; 1.2 in [10]; 0.48 in assay [11]. For the same compound, the composite z-score is 0.941 in [12]; 0.252 in assay [13]; 0.108 in assay [14]; 0.602 with Lefty1; 1 in [16]. In [1], the composite Z-score is 0.292 (inactive). Also, the z-score in assay [15] is -1.08; in assay [17], 0.877 (inactive).
For `CC[C@@H](c1ccccc1)n1c(=O)n2n(c1=O)[C@H]1[C@H](O)[C@@H]3O[C@@H]3C(=NOCC(C)C)[C@H]1CC2`, the composite z-score with Albumin (Bos taurus) was -0.231; in assay [2] it was -0.0189; in [3], -0.0986; in assay [4], 0.308; in assay [5], 0.0644; in assay [6], 0.422. Also, the composite z-score with Sam68 (KHDRBS1) was 0.362; in assay [7], -0.086; in [8] it was 0.0275; in assay [9], 0.356; in assay [10], 0.0566; in [11] it was -0.267. For the same compound, the composite z-score in assay [12] was -0.203; in assay [13], 0.38; in assay [14] it was 0.0571; in the assay on Lefty1, 0.542; in assay [16], -0.0401. Also, the composite Z-score in assay [1] is -0.0127 (inactive). The z-score in assay [15] is -0.492; in assay [17], 0.292 (inactive).
Turning to `COCC1=C2[C@@H](CCc3ccccc3)OB(O)C[C@@H]2n2c(=O)n(-c3ccccc3)c(=O)n2C1`, the composite z-score was 0.352 in the assay with Albumin (Bos taurus); -0.0204 in [2]; -0.0649 in assay [3]; 0.0995 in assay [4]; -0.0955 in assay [5]; 0.0421 in assay [6]. The composite z-score in the assay on Sam68 (KHDRBS1) is -0.0265; in assay [7] it was 0.198; in [8] it was -0.0151; in [9], 0.241; in [10], -0.028; in assay [11], -0.0493. For the same compound, the composite z-score in [12] was -0.434; in [13] it was 0.133; in assay [14], 0.506; in the assay on Lefty1, 0.336; in [16], -0.228. Moreover, the composite Z-score in [1] is -0.532 (inactive). Besides, the z-score in [15] was 0.581; in assay [17] it was -1.19 (inactive).
